Experimental data reported in ChEMBL document CHEMBL1157539, “Thousands of chemical starting points for antimalarial lead identification” (Nature, 2010).

Experiments:
Assay type in all cases: functional
Plasmodium falciparum [1] = assay: GSK_TCMDC: Inhibition of Plasmodium falciparum 3D7 in whole red blood cells, using parasite LDH activity as an index of growth. Test compounds present at 2uM
Plasmodium falciparum [2] = assay: GSK_TCMDC: Inhibition of Plasmodium falciparum Dd2 in whole red blood cells, using parasite LDH activity as an index of growth. Test compounds present at 2uM
HepG2 = assay: GSK_TCMDC: Percent inhibition of human HepG2 cell line. Test compounds present at 10uM.

SMILES: O=C(NCC1CCC(CNCCc2ccccc2)CC1)Nc1ccc(Cl)c(Cl)c1 (stereo not drawn)
- Inhibition (Plasmodium falciparum [1]): 96%
- Inhibition (Plasmodium falciparum [2]): 0%
- Inhibition (HepG2): 24%

SMILES: CC(CN(C)C)C(=O)Nc1cccc(-c2ccc(-c3nc4ccccc4[nH]3)cc2)c1 (stereo not drawn)
- Inhibition (Plasmodium falciparum [1]): 98%
- Inhibition (Plasmodium falciparum [2]): 25%
- Inhibition (HepG2): 1%

SMILES: CCOC(=O)C1=C(C)NC2=C(C(=O)CC(C)(C)C2)C1c1ccc(Cl)cc1 (stereo not drawn)
- Inhibition (Plasmodium falciparum [1]): 96%
- Inhibition (Plasmodium falciparum [2]): 84%
- Inhibition (HepG2): 4%

SMILES: O=C(Nc1nc2cc(S(=O)(=O)NCc3ccc(Cl)c(Cl)c3)ccc2n1CCCN1CCCC1)c1ccc(Cl)cc1.O=C(O)C(F)(F)F
- Inhibition (Plasmodium falciparum [1]): 89%
- Inhibition (Plasmodium falciparum [2]): 16%
- Inhibition (HepG2): 57%

SMILES: Cc1cc(N[C@@H](Cc2ccccc2)C(=O)NCc2cccc(F)c2)nc(NCCOc2ccccc2)n1.O=C(O)C(F)(F)F
- Inhibition (Plasmodium falciparum [1]): 97%
- Inhibition (Plasmodium falciparum [2]): 7%
- Inhibition (HepG2): 0%

SMILES: N#CN1CC[C@H](CS(=O)(=O)c2cccc(Br)c2)C1
- Inhibition (Plasmodium falciparum [1]): 88%
- Inhibition (Plasmodium falciparum [2]): 74%
- Inhibition (HepG2): 8%

SMILES: Cc1ccccc1N1CCN(c2ccc(C(=O)NC(C)C)cn2)CC1.O=C(O)C(F)(F)F
- Inhibition (Plasmodium falciparum [1]): 89%
- Inhibition (Plasmodium falciparum [2]): 91%
- Inhibition (HepG2): 13%

SMILES: CCCCCCCNc1cc(C)nc2ccc(OC)cc12.Cl
- Inhibition (Plasmodium falciparum [1]): 100%
- Inhibition (Plasmodium falciparum [2]): 100%
- Inhibition (HepG2): 30%

SMILES: COC(=O)c1ccc(CC(C)NCC(O)c2ccc(C(O)CNC(C)Cc3ccc(C(=O)OC)cc3)cc2)cc1.O (stereo not drawn)
- Inhibition (Plasmodium falciparum [1]): 88%
- Inhibition (Plasmodium falciparum [2]): 13%
- Inhibition (HepG2): 24%

SMILES: CCCCCCc1cc(OC)c(OC)cc1C(C)Nc1ccnc2cc(Cl)ccc12 (stereo not drawn)
- Inhibition (Plasmodium falciparum [1]): 95%
- Inhibition (Plasmodium falciparum [2]): 79%
- Inhibition (HepG2): 6%

SMILES: c1cc2[nH]c(CCc3nc4cc(C5=NC6CCCCC6N5)ccc4[nH]3)nc2cc1C1=NC2CCCCC2N1 (stereo not drawn)
- Inhibition (Plasmodium falciparum [1]): 93%
- Inhibition (Plasmodium falciparum [2]): 96%
- Inhibition (HepG2): 3%
